Measurements reported in PubChem BioAssay AID1159580 (chemical genetic matrix, 2015).
Among all 5,500 compounds or so, about 2,000 (36%) were called active. Not shown: some 18% with an inconclusive outcome. Cut-off read from the data, not from the text of the source: active = normalized growth mostly below about 0.91 (no sharp cut-off); inconclusive = no clear call, values can overlap the other calls; inactive = mostly above about 0.92. This is one part of the list.

Experiment: chemical genetic growth profiling, strain panel (AID 1159580);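 note: tested at 20 µM; growth read once vehicle control cultures reached saturation at 30 °C; 1 = growth at the plate median or of vehicle wells; lower values mean less growth of the strain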
Conditions: S. cerevisiae deletion strains, growth OD

Measured: normalized growth

NCCCC(O)(P(=O)(O)O)P(=O)(O)O
active: locus YPL051W, strain arl3, stronger effect = lower value 0.899
inactive: locus YAL021C, strain ccr4, stronger effect = lower value 0.993 | locus YAL026C, strain drs2, stronger effect = lower value 0.983 | locus YAL030W, strain snc1, stronger effect = lower value 0.993 | locus YBL061C, strain skt5, stronger effect = lower value 0.978 | locus YBR009C, strain hhf1, stronger effect = lower value 0.988 | locus YBR023C, strain chs3, stronger effect = lower value 0.992 | locus YBR171W, strain sec66, stronger effect = lower value 0.953 | locus YBR231C, strain swc5, stronger effect = lower value 0.977 | locus YBR279W, strain paf1, stronger effect = lower value 0.981 | locus YCL011C, strain gbp2, stronger effect = lower value 0.997 | locus YCL016C, strain dcc1, stronger effect = lower value 0.984 | locus YCL061C, strain MRC1, stronger effect = lower value 0.976 | locus YCL069W, strain vba3, stronger effect = lower value 0.991 | locus YCR088W, strain abp1, stronger effect = lower value 0.972 | locus YDL005C, strain med2, stronger effect = lower value 0.99 | locus YDL040C, strain nat1, stronger effect = lower value 0.989 | locus YDR001C, strain nth1, stronger effect = lower value 0.983 | locus YDR069C, strain doa4, stronger effect = lower value 1 | locus YDR137W, strain rgp1, stronger effect = lower value 1 | locus YDR159W, strain sac3, stronger effect = lower value 1 | locus YDR195W, strain ref2 0.943 | locus YDR297W, strain sur2, stronger effect = lower value 0.991 | locus YDR334W, strain swr1, stronger effect = lower value 0.967 | locus YDR335W, strain msn5, stronger effect = lower value 0.99 | locus YDR392W, strain spt3, stronger effect = lower value 0.964 | locus YEL003W, strain gim4, stronger effect = lower value 0.989 | locus YEL037C, strain rad23, stronger effect = lower value 0.978 | locus YEL061C, strain CIN8 (second series), stronger effect = lower value 0.973 | locus YER015W, strain faa2, stronger effect = lower value 0.987 | locus YER016W, strain bim1, stronger effect = lower value 0.984 | locus YER111C, strain swi4, stronger effect = lower value 0.978 | locus YER155C, strain BEM2 (second series), stronger effect = lower value 0.968 | locus YFR010W, strain ubp6, stronger effect = lower value 0.968 | locus YGL167C, strain pmr1, stronger effect = lower value 0.98 | locus YGL173C, strain kem1, stronger effect = lower value 0.959 | locus YGL227W, strain vid30, stronger effect = lower value 0.97 | locus YGL240W, strain doc1, stronger effect = lower value 0.995 | locus YGL253W, strain hxk2, stronger effect = lower value 0.977 | locus YHR013C, strain ard1, stronger effect = lower value 0.97 | locus YHR027C, strain rpn1, stronger effect = lower value 0.983 | locus YHR030C, strain SLT2, stronger effect = lower value 0.979 | locus YHR079C, strain IRE1, stronger effect = lower value 0.968 | locus YHR142W, strain chs7, stronger effect = lower value 0.972 | locus YJL092W, strain hpr5, stronger effect = lower value 0.972 | locus YJL095W, strain BCK1 (second series), stronger effect = lower value 0.985 | locus YJL095W, strain BCK1, stronger effect = lower value 1 | locus YJL115W, strain asf1, stronger effect = lower value 0.976 | locus YJL129C, strain trk1, stronger effect = lower value 0.964 | locus YJL154C, strain vps35, stronger effect = lower value 0.974 | locus YJL164C, strain tpk1, stronger effect = lower value 0.996 | locus YJL166W, strain qcr8, stronger effect = lower value 1 | locus YJL187C, strain SWE1, stronger effect = lower value 0.991 | locus YJR066W, strain TOR1, stronger effect = lower value 0.952 | locus YKL160W, strain elf1, stronger effect = lower value 0.99 | locus YKR026C, strain gcn3, stronger effect = lower value 0.98 | locus YKR091W, strain srl3, stronger effect = lower value 0.981 | locus YLL001W, strain dnm1, stronger effect = lower value 0.987 | locus YLL026W, stronger effect = lower value 0.995 | locus YLL041C, strain sdh2, stronger effect = lower value 1.01 | locus YLR027C, strain aat2, stronger effect = lower value 1 | locus YLR113W, strain HOG1, stronger effect = lower value 1 | locus YLR221C, strain rsa3, stronger effect = lower value 0.99 | locus YLR258W, strain gsy2, stronger effect = lower value 0.998 | locus YLR262C, strain YPT6 (second series), stronger effect = lower value 0.973 | locus YLR320W, strain mms22, stronger effect = lower value 0.987 | locus YLR342W, strain FKS1, stronger effect = lower value 0.978 | locus YLR357W, strain rsc2, stronger effect = lower value 0.975 | locus YLR370C, strain arc18, stronger effect = lower value 0.976 | locus YLR384C, strain iki3, stronger effect = lower value 0.978 | locus YML120C, strain ndi1, stronger effect = lower value 0.989 | locus YMR058W, strain fet3, stronger effect = lower value 0.977 | locus YMR125W, strain sto1, stronger effect = lower value 0.978 | locus YMR129W, stronger effect = lower value 0.99 | locus YMR205C, strain PFK2, stronger effect = lower value 0.996 | locus YMR231W, strain pep5, stronger effect = lower value 0.962 | locus YNL071W, strain lat1, stronger effect = lower value 0.985 | locus YNL183C, strain NPR1, stronger effect = lower value 0.978 | locus YNL209W, strain ssb2, stronger effect = lower value 0.982 | locus YNL248C, strain rpa49, stronger effect = lower value 0.985 | locus YNL322C, strain KRE1 (second series), stronger effect = lower value 0.98 | locus YNR049C, strain mso1, stronger effect = lower value 0.987 | locus YOR001W, strain rrp6, stronger effect = lower value 0.983 | locus YOR070C, strain gyp1, stronger effect = lower value 0.972 | locus YOR080W, strain dia2, stronger effect = lower value 0.979 | locus YOR083W, strain WHI5, stronger effect = lower value 0.99 | locus YOR106W, strain vam3, stronger effect = lower value 0.956 | locus YOR231W, strain MKK1, stronger effect = lower value 0.989 | locus YOR265W, strain rbl2, stronger effect = lower value 0.995 | locus YOR270C, strain vph1, stronger effect = lower value 0.965 | locus YOR290C, strain snf2, stronger effect = lower value 0.98 | locus YPL078C, strain atp4, stronger effect = lower value 0.976 | locus YPL106C, strain sse1, stronger effect = lower value 0.983 | locus YPL240C, strain hsp82, stronger effect = lower value 0.992 | locus YPL256C, strain CLN2, stronger effect = lower value 0.973

NCCCP(=O)(O)O
inactive: locus YAL040C, strain CLN3, stronger effect = lower value 1.04 | locus YCL061C, strain MRC1 (second series), stronger effect = lower value 0.998 | locus YDR150W, strain NUM1, stronger effect = lower value 1.01 | locus YDR363W, strain ESC2, stronger effect = lower value 0.956 | locus YER002W, strain NOP16, stronger effect = lower value 0.981 | locus YGR229C, strain SMI1, stronger effect = lower value 0.984 | locus YNL175C, strain NOP13, stronger effect = lower value 0.978 | locus YNL197C, strain WHI3, stronger effect = lower value 0.979 | locus YNL224C, strain SQS1, stronger effect = lower value 1 | locus YOR083W, strain WHI5 (second series), stronger effect = lower value 0.98 | locus YPL055C, strain LGE1, stronger effect = lower value 1.02 | locus YPL241C, strain CIN2, stronger effect = lower value 0.995
